± gives the standard deviation of the averaged measurements.
Tests used:
Test in all cases: cell viability (% of vehicle); higher = less cytotoxic
Details in all cases: 10 µM; 72 h
HCI01 = test system: HCI01 (cells of a triple-negative basal-like breast cancer xenograft)
HCI03 = test system: HCI03 (cells of an ER-positive luminal breast cancer xenograft)
HCI09 = test system: HCI09 (cells of a triple-negative luminal androgen receptor type breast cancer xenograft)
HCI11 = test system: HCI11 (cells of an ER-positive luminal breast cancer xenograft)
HCI13 = test system: HCI13 (cells of an ER-positive luminal breast cancer xenograft)
HCI16 = test system: HCI16 (cells of a triple-negative basal-like breast cancer xenograft)
UCD52 = test system: UCD52 (cells of a triple-negative basal-like breast cancer xenograft)
WHIM2 = test system: WHIM2 (cells of a triple-negative basal-like breast cancer xenograft)
WHIM30 = test system: WHIM30 (cells of a triple-negative basal-like breast cancer xenograft)
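Further: PDX cells carrying CMV promoter-driven luciferase, viability read as total photon flux per second by IVIS imaging following D-luciferin, vehicle control 0.1% DMSO.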

SMILES | cell viability (HCI01) | cell viability (HCI03) | cell viability (HCI09) | cell viability (HCI11) | cell viability (HCI13) | cell viability (HCI16) | cell viability (UCD52) | cell viability (WHIM2) | cell viability (WHIM30)
CC(CCc1ccccc1)NCC(O)c1ccc(O)c(C(N)=O)c1.Cl (stereo unspecified) [Labetalol HCl] | 101 ± 12 | 106 | 95.8 ± 9.3 | 104 | 105 ± 7.3 | 112 | 85.7 ± 7 | 110 ± 15 | 111 ± 13
CN(C)CCC(c1ccc(Br)cc1)c1ccccn1.O=C(O)C=CC(=O)O (stereo unspecified) [Brompheniramine hydrogen maleate] | 119 ± 19 | 117 | 103 ± 1.9 | 99.5 | 142 ± 4.6 | 118 | 74.9 ± 2.3 | 97.9 ± 3.3 | 113.4 ± 1.1
Cc1nc(C(=O)NCC(=O)O)c(O)c2ccc(Oc3ccccc3)cc12 | 122 ± 2.7 | 189 | 88.7 ± 11 | 140 | 113 ± 4.4 | 88.2 | 107 ± 14 | 160 ± 8.2 | 116 ± 14
CCC1(O)CC2CN(CCc3c([nH]c4ccccc34)C(C(=O)OC)(c3cc4c(cc3OC)N(C)C3C(O)(C(=O)OC)C(OC(C)=O)C5(CC)C=CCN6CCC43C65)C2)C1 (stereo unspecified) [vinblastine] | 123 ± 3.3 | 91.1 | 45.7 ± 42 | 96.2 | 37.6 ± 3.4 | 164 | 68 ± 10 | 80.7 ± 22 | 124 ± 17
Cc1cccc(Nc2ccncc2S(=O)(=O)NC(=O)NC(C)C)c1 [Torsemide] | 84.3 ± 43 | 140 | 95.4 ± 16 | 93.5 | 120 ± 21 | 127 | 106 ± 1.8 | 106 ± 1.5 | 171 ± 13
NC(=O)N1c2ccccc2CC(=O)c2ccccc21 [Oxcarbazepine] | 91.5 ± 16 | 133 | 107 ± 16 | 98.9 | 104 ± 15 | 124 | 99.59 ± 0.42 | 91.2 ± 2.1 | 159 ± 3.8
Nc1nc(Cl)nc2c1ncn2C1CC(O)C(CO)O1 (stereo unspecified) [Cladribine] | 95.8 ± 7.4 | 118 | 94.6 ± 26 | 104 | 128 ± 34 | 58.3 | 110 ± 15 | 106 ± 34 | 78.8 ± 8.9
CCC(=C(CC)c1ccc(O)cc1)c1ccc(O)cc1 [Diethylstilbestrol] | 59.1 ± 40 | 95.7 | 61.4 ± 39 | 75.5 | 41 ± 12 | 107 | 78.3 ± 8.4 | 116 ± 51 | 83.8 ± 11
Oc1c(Br)cc(Br)c2cccnc12 [Broxyquinoline] | 81.5 ± 50 | 89.1 | 25.5 ± 7.7 | 98.1 | 34.3 ± 4.1 | 122 | 72.8 ± 42 | 146 ± 60 | 98 ± 4.2
CCCC1CC(C(=O)NC(C(C)Cl)C2OC(SC)C(O)C(O)C2O)N(C)C1 (stereo unspecified) [Clindamycin] | 142 ± 42 | 124 | 83 ± 23 | 106 | 76.4 ± 12 | 122 | 96.8 ± 12 | 117 ± 13 | 116 ± 7.1
Nc1ccc(C(=O)[O-])c(O)c1.O.O.[Na+] [Sodium 4-Aminosalicylate] | 138 ± 21 | 157 | 108 ± 20 | 95.3 | 96.8 ± 13 | 143 | 77.7 ± 16 | 87.9 ± 20 | 92.3 ± 1.1
CC(C)C(=O)Nc1ccc([N+](=O)[O-])c(C(F)(F)F)c1 [Flutamide] | 136 ± 7.3 | 139 | 71.8 ± 8 | 125 | 97.9 ± 8.4 | 78.4 | 78.9 ± 5.1 | 112 ± 33 | 116 ± 6.6
CC(C)(C)N.CCCC(NC(C)C(=O)N1C(C(=O)O)CC2CCCCC21)C(=O)OCC (stereo unspecified) [Perindopril Erbumine] | 84.9 ± 13 | 101 | 95.1 ± 11 | 93.5 | 129 ± 5.6 | 108 | 72.44 ± 0.41 | 98.2 ± 1.5 | 114 ± 28
CO[C@H]1/C=C/O[C@@]2(C)Oc3c(C)c(O)c4c(O)c(c5c(nc6cc(C)ccn65)c4c3C2=O)NC(=O)/C(C)=C\C=C\[C@H](C)[C@H](O)[C@@H](C)[C@H](O)[C@@H](C)[C@H](OC(C)=O)[C@@H]1C [Rifaximin (Xifaxan)] | 121 ± 13 | 115 | 114 ± 43 | 98.8 | 98.8 ± 33 | 97.6 | 91.9 ± 7.9 | 68.6 ± 13 | 128 ± 12
CCC(C)n1ncn(-c2ccc(N3CCN(c4ccc(OCC5COC(Cn6cncn6)(c6ccc(Cl)cc6Cl)O5)cc4)CC3)cc2)c1=O (stereo unspecified) [Itraconazole] | 93.5 ± 38 | 81.2 | 56.7 ± 1.2 | 78.5 | 84.3 ± 4.1 | 129 | 68.6 ± 12 | 131 ± 17 | 94.7 ± 1.1
CC(CN1CC(=O)NC(=O)C1)N1CC(=O)NC(=O)C1 (stereo unspecified) [Dexrazoxane] | 83 ± 6.2 | 148 | 102 ± 20 | 92.4 | 110 ± 13 | 103 | 100.8 ± 0.77 | 75.7 ± 5.5 | 131.05 ± 0.028
Cl.Nc1ncnc2nc[nH]c12 [Adenine HCl] | 124 ± 9.7 | 126 | 112 ± 4.7 | 117 | 87.7 ± 10 | 147 | 165 ± 5.9 | 106 ± 4.3 | 101 ± 7.6
CNCCC(Oc1ccccc1C)c1ccccc1.Cl (stereo unspecified) [Atomoxetine HCl] | 119 ± 8.9 | 145 | 111 ± 11 | 108 | 105 ± 3.7 | 130 | 85 ± 3.7 | 88.7 ± 17 | 180 ± 28
CC(C(=O)O)c1ccc(C(=O)c2cccs2)cc1 (stereo unspecified) [Suprofen] | 116 ± 29 | 133 | 97.9 ± 4 | 69.5 | 114 ± 7.9 | 125 | 102.3 ± 0.22 | 107 ± 3.9 | 100 ± 15
